Most compounds without a hit are left out; they make up all but 9.3% or so of the library.
NPC1 prom act: activators of NPC1 promoter | Huh7 NPC1 promoter luciferase reporter, 24 h | Potency, µM (highest dose often 9.22 µM), for the others: at the top dose activation, most hits filed as activators | 2.4% of 320,000 active; note: % of control where 0% means no effect; nearly all actives have a fitted effect of over 60% in size
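Luminescence from an NPC1 promoter-driven luciferase reporter in stably transfected Huh7 cells was measured after 24 h compound treatment at 37 °C, followed by 10 min ambient incubation with luciferase detection reagent.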
Rab9 prom act: activates the Rab9 promoter; Huh7 Rab9 promoter-luciferase reporter, luminescence, 24 h; Potency, µM (highest dose often 9.22 µM), for the others: top-dose activation, negative = inhibition, most hits filed as activators; 2.8% of 320,000 active; AID 485297; note: % of control where 0% means no effect; nearly all actives have a fitted effect of over 60% in size
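Huh7 cells stably carrying a Rab9 promoter-luciferase reporter, 1500 cells per well in OP-MEM I with 10% FBS, treated with compound 24 hours at 37C. Luciferase activity read by luminescence after 10 minutes with Amplite reagent.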
SMN2 splice enh: SMN2 splice variant enhancement | Potency, µM (titrated, usually from 46.1 µM), without a hit: at the top dose activity change, positive = activation, most hits filed as activators | 2.8% of 210,000 active | HEK293 SMN2-luciferase splicing reporter, luminescence, 30-36 h | AID 1458; note: % of control where 0% means no effect; nearly all actives have a fitted effect of over 55% in size
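HEK293 cells carry an SMN2 minigene-luciferase reporter in which exon 7 inclusion puts luciferase in frame. Cells were seeded at 2000 cells/well, attached for 10-12 hours, then exposed to compounds for 30-36 hours at 37C before ONE-Glo luminescence.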
ELG1 repair inh: inhibitors of ELG1-dependent DNA repair in HEK293T cells; HEK293T ELG1-luciferase reporter, luminescence, 16 h; DNA damage induced by 5-fluorouridine; Potency, µM (top dose mostly 46.1 µM), for the others: at the top dose activity change, negative = inhibition, hits mostly inhibitors; 2.3% of 330,000 active; note: % is set by controls: 0 for no effect and ±100 for the full control effect; nearly all actives have a fitted effect of over 55% in size
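Overnight (16 hr) co-exposure of 2,000 cells/well to 5-fluorouridine and compound at 37 °C preceded detection. Luciferase was quantified via ONE-Glo luminescence; loss of signal denotes inhibition.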
ELG1 genotox: inducers of genotoxicity in HEK293T ELG1-luciferase cells | Potency, µM (doses to about 46 µM), without a hit: at the highest dose activity change, positive = activation, actives largely listed as activators | HEK293T ELG1-luciferase reporter, luminescence, 16 h | 1.3% of 330,000 active; note: % of control where 0% means no effect; nearly all actives have a fitted effect of over 60% in size
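Quantitative HTS format in 1536-well plates. HEK293T ELG1-luciferase reporter cells receive test compound and are incubated 16 hr at 37 °C, 5% CO2; ONE-Glo added, 30 min room temperature, then luminescence read.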
FLuc counter: inhibits or activates purified firefly luciferase, miR-21 counter-screen; purified FLuc, Km substrates, luminescence inhibition; Potency, µM (titrated, usually from 57.5 µM), for the others: top-dose activity change, negative = inhibition, most hits filed as inhibitors; 6.9% of 360,000 active; AID 588342;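 note: plate controls were vehicle for no effect and reference inhibitor for full effect; nearly all actives have a fitted effect of over 55% in size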
Target sequence (P08659 whole entry, looked up): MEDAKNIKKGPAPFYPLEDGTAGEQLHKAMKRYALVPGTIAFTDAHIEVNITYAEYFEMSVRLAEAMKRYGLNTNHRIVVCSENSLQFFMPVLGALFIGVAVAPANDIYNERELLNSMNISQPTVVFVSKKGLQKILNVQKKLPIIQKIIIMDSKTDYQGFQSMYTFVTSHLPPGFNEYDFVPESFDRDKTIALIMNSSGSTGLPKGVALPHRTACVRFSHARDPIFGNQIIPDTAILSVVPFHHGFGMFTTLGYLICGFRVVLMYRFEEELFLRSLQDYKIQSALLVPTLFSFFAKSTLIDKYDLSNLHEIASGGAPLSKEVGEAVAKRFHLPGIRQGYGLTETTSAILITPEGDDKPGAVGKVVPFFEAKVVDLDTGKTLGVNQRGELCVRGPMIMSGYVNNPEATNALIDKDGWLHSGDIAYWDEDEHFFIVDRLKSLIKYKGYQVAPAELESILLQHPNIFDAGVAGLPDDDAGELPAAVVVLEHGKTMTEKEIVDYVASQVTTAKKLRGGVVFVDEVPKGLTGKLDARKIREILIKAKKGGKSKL
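Biochemical qHTS of compounds, final roughly 60 µM downward over six points, against 10 nM purified firefly luciferase using Km concentrations of substrates (10 uM D-luciferin, 10 uM ATP) in Tris acetate pH 7.5 buffer; luminescence output.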
The depositor's hits bear a star; ? = inconclusive; / = no result given; [ ] = remark or other dose. Calls come from the whole dose curve; as a rule, active = well fitted curve in the direction sought with a large enough effect; inconclusive = small, poorly fitted or top-dose-only effect, or another doubt; inactive = no such curve, though single readings can be large; an effect the other way counts as inactive or inconclusive. Potency is the fitted concentration of half-maximal effect.

SMILES	NPC1 prom act	Rab9 prom act	SMN2 splice enh	ELG1 repair inh	ELG1 genotox	FLuc counter
O=Cc1sc([O-])nc1-[n+]1ccc2ccccc2c1	-0.4%	1.5%	/	9.3%	-0.5%	-1.5%
COc1ccc(/C=N/NC(=O)c2ccco2)cc1OCc1ccccc1	0.2%	-4.3%	/	-12.7%	-1.3%	-12.3%
CC(=O)c1c(C)[nH]c(C(=O)Nc2nc(-c3ccccc3)c(C)s2)c1C	?	?	/	?	8.9%	3.01µM*
CSCC[C@@H](C(=O)Nc1ccc2c(c1)OCCO2)N1Cc2ccccc2C1=O	9.4%	5.0%	20.2%	?	?	19µM*
O=C(c1ccccc1-c1nc(-c2ccc(Cl)cc2)no1)N1CCCC1	?	3.16µM*	-15.5%	?	?	19µM*
COc1ccc(Nc2ncnc3sccc23)cc1	?	?	/	?	14.2%	23.9µM*
CC1(C)Cc2c(sc3nc4n(c(=O)c23)CCC4)CO1	-0.6%	18.0%	-9.6%	17.1%	-1.4%	-0.4%
CCOc1ccc(C(=O)OCC(=O)NCC2CCCO2)cc1 (configuration not stated)	/	/	/	12.4%	-0.2%	/
CC(C)(C)c1nnc(NC(=O)c2cc(-c3ccccc3)nc3ccccc23)s1	0.7%	1.9%	-20.4%	-9.5%	-3.5%	-14.8%
CCOC(=O)N1CCN(CC(=O)Nc2ccc(Oc3ccccc3)cc2)CC1	1.4%	-1.4%	-1.4%	?	-9.8%	2.2%
COc1ccc(-c2cc(C(=O)OC3CCOC3=O)c3ccccc3n2)cc1OC (configuration not stated)	8.7%	-2.5%	-3.5%	7.5%	4.1%	13.5µM*
COc1cc(NC(=O)N2CCN(c3cc(-c4noc(C)n4)ccc3C)CC2)cc(OC)c1OC	/	/	/	/	/	-6.5%
CC(C)(C)C1CCc2c(sc(NC(=O)CSc3ncn[nH]3)c2C#N)C1 (configuration not stated)	-8.9%	0.3%	-40.1%	?	-1.2%	?
CCOc1cc(-c2nccc3cc(OC)c(OC)cc23)cc(OCC)c1OCC	-5.0%	-0.5%	/	14.6µM*	-9.8%	-0.5%
Nc1nc(-c2ccccc2)c(N=Nc2ccc(Cl)cc2)s1	-0.6%	-3.6%	-24.1%	2.6%	-1.2%	-6.9%
O=C(Nc1ccc(N2CCOCC2)c(Cl)c1)c1c(F)c(F)c(F)c(F)c1F	-15.6%	-12.8%	?	-15.5%	2.0%	-8.5%
Cc1ccc(S(=O)(=O)Cc2ccc(C(=O)N3CCN(c4ccc(F)cc4)CC3)o2)cc1	-8.4%	1.5%	16.0%	23.1µM*	-10.3%	-0.1%
CCc1ccc(-c2cc3c(=O)n(CC(=O)N4CCCC4)nc(C)n3n2)cc1	2.8%	8.4%	/	-1.5%	2.7%	?
O=C(O)c1cc(S(=O)(=O)N2CCN(C(=O)c3ccco3)CC2)c(Cl)cc1Cl	-1.6%	1.1%	/	4.1%	-0.6%	-1.4%
Cn1c(CN2CCCCC2)nc2cc(NC(=O)c3cccc(Br)c3)ccc21	-1.1%	-16.9%	-53.7%	?	15.7%	?
CCOc1cc(/C=N/NC(=S)Nc2ccccc2C(F)(F)F)ccc1OCC(=O)N1CCOCC1	-1.6%	-5.7%	-12.1%	11.6µM*	-5.7%	-4.9%
Cc1ccccc1Cn1ccc(NC(=O)c2nn3cccnc3c2Cl)n1	11.6%	26.9%	-10.3%	?	5.1%	16.9µM*
O=S(=O)(Oc1ccc(Cl)cc1)c1cccc2cccnc12	-2.4%	-0.5%	/	16.6%	0.9%	?
COc1cc(NC(=O)O[C@@H]2C(=O)c3cc(Br)ccc3O[C@H]2c2ccc3c(c2)OCO3)cc(OC)c1OC	/	/	1.0%	/	/	/
COc1ccc(CCNC(=O)c2ccccc2NC(=O)C2=C(C)OCCS2)c(OC)c1	-6.8%	-2.8%	/	18.3µM*	-13.0%	?
SMILES	NPC1 prom act	Rab9 prom act	SMN2 splice enh	ELG1 repair inh	ELG1 genotox	FLuc counter
O=C(Nc1ccncc1)c1ccc2c(c1)C(=O)N(CC1CCCO1)C2=O (configuration not stated)	-2.0%	-0.8%	-2.7%	-3.8%	1.7%	-5.7%
CCOCCC(=O)Nc1nnc(CCc2ccccc2)s1	-0.5%	-0.2%	/	0.0%	-0.4%	6.1%
Cc1ccc(-c2ccnc3c(Cl)c(C)nn23)cc1	-3.1%	-2.2%[1.84 µM]	/	4.3%	-1.8%	?
CCOC(=O)C1CCCN(C(=O)CNC(=O)c2nn(-c3ccc(OC)c(Cl)c3)c(=O)c3ccccc23)C1 (configuration not stated)	-1.0%	0.5%	/	?	-11.7%	6.75µM*
Cc1nc(NC(=O)c2ccco2)sc1C(=O)O	0.8%	-0.1%	/	3.3%	4.1%	10.7µM*
N#Cc1cnc(Nc2nc3ccccc3o2)nc1-c1ccccc1	28.5%	?	5.5%	-15.9%	6.4%	-1.5%
CCOC(=O)Nc1ccc2nc(N3CCCCCC3)sc2c1	?	?	/	?	10.3µM*	7.57µM*
Cc1ccc(NC(=O)Cn2c(=O)c(C)nc3ccccc32)cc1	-1.5%	-2.4%	4.8%	8.4%	1.6%	-1.2%
O=C(Nc1ccccc1)c1cc2ccccc2c(=O)s1	?	2.82µM*	?	?	-4.5%	10.7µM*
CC(C)c1ccc(NC(=O)C(Cc2ccccc2)NS(=O)(=O)c2ccc3c(c2)oc(=O)n3C)cc1 (configuration not stated)	/	/	-0.2%	/	/	-0.7%
Cc1ccc(C(=O)COC(=O)C2C3C=CC(C3)C2C(=O)OCC(=O)c2ccc(C)c(C)c2)cc1C (configuration not stated)	1.4%	3.6%	-15.8%	13µM*	-8.8%	-7.5%
COC(=O)c1sccc1-c1ccc(C(=O)Nc2cccnc2)o1	2.24µM*	3.55µM*	17.8µM*	?	16.2%	8.49µM*
C=CCn1c(SCC(=O)Nc2cccc3ccccc23)nnc1-c1cnccn1	2.6%	-3.7%	1.8%	?	-1.3%	3.3%
Cc1ccc(C(=O)Nc2ccc(OCc3ccccc3)cc2)s1	?	29.4%	/	?	?	?
Cc1ccc(CS(=O)(=O)Cc2ccc(C(=O)NCCCN3CC(C)CC(C)C3)o2)cc1 (configuration not stated)	-1.6%	-3.6%	/	19.0%	-1.8%[9.26 µM]	1.6%
N/C(=N\OC(=O)c1ccc(Cl)cc1Cl)c1ccccn1	0.316µM*	0.112µM*	/	?	0.259µM*	0.0953µM*
O=C(CCc1ccc(S(=O)(=O)NCCc2ccccc2)cc1)Nc1ccc2c(c1)OCCO2	-1.5%	0.3%	-8.3%	13µM*	-2.2%	0.4%
Cc1ccc(NC(=O)c2cccc(S(=O)(=O)N(C)C3CCCCC3)c2)nc1	0.9%	-2.4%	/	?	3.3%	2.3%
CCOC(=O)C(C(C)=O)c1c(Br)c(O)c(O)c2c(C(=O)c3ccc(C)cc3)coc12 (configuration not stated)	-25.5%	-14.4%	-4.1%	4.61µM*	7.2%	19µM*
CCCN1C(=O)c2cccc3c(N4CCCCC4)ccc(c23)C1=O	19.5%	?	6.0%[1.84 µM]	?	?	10.7µM*
Nc1ccccc1C(=O)Nc1cccc2ccccc12	3.16µM*	2.82µM*	/	?	?	19µM*
Cc1ccc(-c2nc3sc(C(N)=O)c(N)c3c3c2CCCC3)cc1	-6.0%	-5.6%	10.0%	?	-6.1%	-0.4%
COc1ccc(CCCC(=O)N/N=C/c2cccc(OC)c2O)cc1C	-8.2%	-25.3%	-90.2%	-4.8%	?	16.9µM*
COc1cc(/C=N/NC(=O)c2ccncc2)ccc1OCc1cnc(Cl)s1	0.5%	-1.5%	12.6µM*	?	16.6%	2.9%
CN(C)/C=C/C(=O)c1ccc2noc(-c3ccccc3)c2c1	12.4%	-2.5%	/	23.1µM*	-8.5%	?
CCC(C)Cn1c(C(C)C)nc2ccccc21 (configuration not stated)	-10.3%	-4.4%[1.84 µM]	-2.5%	-10.6%	-7.9%	-0.8%
